PostGolgi ctrl: yeast control strain growth, post-Golgi counter-screen. actives 5% (n = 98,000). efflux-deficient yeast background strain, growth absorbance A615, 16 h. inhibition, % at 10 µM. AID 738
CYP2C9 act: activators of human CYP2C9 | recombinant CYP2C9, luciferin-H conversion, luminescence; hits give high values; factor 1 = untreated enzyme, 0 = blocked | activation factor at 5 µM | actives 1.4% (n = 96,000) | AID 1024;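 active = activation factor of 2 or more for CYP2C9 at a 5 µM dose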;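 also: 0 = sulfaphenazole-blocked wells and 1 = vehicle-only wells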
CYP2C19 activ: cytochrome P450 2C19 (human) activation | 96,000 tested, under 10 active | activation factor at 5 µM | recombinant CYP2C19, luciferin-H EGE luminescence; hits give high values; 0 = fully inhibited enzyme, 1 = untreated enzyme;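 active = activation factor of at least 2 at 5 µM in the primary screen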;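 also: 0 = wells with 2.5 mM tranylcypromine and 1 = vehicle-only wells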
Target sequence (P33261 whole entry, looked up): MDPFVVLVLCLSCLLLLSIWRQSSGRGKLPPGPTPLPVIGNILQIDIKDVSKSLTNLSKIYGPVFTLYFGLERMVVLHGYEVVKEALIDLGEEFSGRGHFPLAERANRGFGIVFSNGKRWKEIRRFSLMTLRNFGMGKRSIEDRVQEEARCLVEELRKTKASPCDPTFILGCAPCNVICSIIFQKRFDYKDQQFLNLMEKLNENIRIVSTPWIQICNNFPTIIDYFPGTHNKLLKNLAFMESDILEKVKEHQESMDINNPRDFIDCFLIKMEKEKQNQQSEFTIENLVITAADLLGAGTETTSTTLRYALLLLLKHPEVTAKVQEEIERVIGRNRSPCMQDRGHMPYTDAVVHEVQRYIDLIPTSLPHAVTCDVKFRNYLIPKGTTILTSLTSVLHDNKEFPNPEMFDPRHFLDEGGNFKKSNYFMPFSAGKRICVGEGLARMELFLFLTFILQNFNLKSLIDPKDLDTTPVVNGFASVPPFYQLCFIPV
CYP2C19 inh: inhibitors of human CYP2C19; P33261; CYP2C19 Supersomes, luciferin-H EGE luminescence, 30 min; inhibition, % at 5 µM; actives 21% (n = 96,000); AID 778;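 active = CYP2C19 inhibition above a set limit at 5 µM in the primary screen, cut at about 50% in these data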;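 also: plate controls were negative control wells for no effect and 2.5 mM tranylcypromine positive control for full effect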
PostGolgi yeast: growth inhibition of a yeast mutant, post-Golgi transport screen; post-Golgi transport phenotypic cell assay; inhibition, % at 10 µM; actives 0.9% (n = 98,000); AID 739;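 also: yeast cells grown in 1536-well plates; yeast grown about 18 h at 30C before absorbance read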
CYP2C9 inhib: human CYP2C9 inhibition; inhibition, % at 5 µM; CYP2C9 Supersomes, luciferin-H conversion, luminescence; AID 777; actives 20% (n = 96,000); P11712;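 active = blocking of liver enzyme CYP2C9 beyond about 50% at 5 µM, limit read from the data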
* = called active by the depositor; . = no result given. These entries were drawn from the full list. Rule as the data show it, unless noted: active = inhibition above about 30%; inactive = the rest.

SMILES	PostGolgi ctrl	CYP2C9 act	CYP2C19 activ	CYP2C19 inh	PostGolgi yeast	CYP2C9 inhib
O=C(Nc1nc2c(s1)COc1ccccc1-2)c1cccs1	7.8	0.4	0.6	36.2	0.0	62.8*
Cc1ccccc1OCC(=O)N(Cc1ccc(N(C)C)cc1)C1CCS(=O)(=O)C1 (stereo unspecified)	9.8	0.9	0.8	22.5	10.1	12.6
N#Cc1nc(-c2ccc(F)cc2)oc1NCc1cccc2c1OCO2	5.0	0.4	0.8	16.8	0.7	63.0*
O=C1Nc2cc3c(cc2Sc2ccccc21)OCCO3	7.4	1.1	0.7	26.4	8.8	-6.3
Cc1ccc(NC(=O)CS(=O)CC(=O)Nc2ccc3c(c2)OCO3)cc1Cl (stereo unspecified)	-0.6	0.5	0.9	11.0	11.7	50.8*
COc1ccc(C2N(C(=O)c3ccccc3)CCN2C(=O)c2ccc(C)cc2)cc1 (stereo unspecified)	-3.8	0.5	0.9	14.3	-4.4	48.1
COC(=O)Nc1sc2c(c1C(=O)NCc1ccco1)CCC2	23.7	0.7	0.9	10.1	11.3	34.1
O=C(Nc1nc2c(s1)CCCC2)c1ccc(Br)s1	28.6	0.6	0.9	6.0	7.8	38.3
COc1ccccc1-n1cnnc1SCC(=O)Nc1nc(C)c(Cl)cc1Cl	9.9	0.8	0.3	74.6*	-0.5	21.3
CC(C)(C)n1nnnc1CN1CCC(NC(=O)NC2CCCCC2)CC1	4.3	1	1	1.9	14.3	1.7
O=C(C1c2ccccc2Oc2ccccc21)N1CCN(c2ccc(Cl)cc2)CC1	37.4*	0.2	0.1	94.0*	-10.5	84.7*
CNc1nc(C)cc(C)c1S(=O)(=O)c1ccc(Cl)cc1	10.6	1.4	0.3	66.4*	5.4	-42.4
Cc1ccc(C)c(C(=O)Cn2ncc(Cl)c(Cl)c2=O)c1	18.4	2.1*	0.8	16.7	18.4	-106.2
Cc1nc(COC(=O)c2ccc(CO)cc2)cs1	-4.0	0.7	0.4	64.0*	-2.7	29.6
CC(C)C(=O)N(c1ccc2oc(=O)sc2c1)S(=O)(=O)c1ccccc1	19.0	1	0.9	6.6	16.3	2.8
O=C(NC1CCCC1)C1C2C=CC(C2)C1C(=O)N1CCOCC1 (stereo unspecified)	-5.1	0.9	0.9	7.6	-4.7	8.3
Cc1ccc(-n2c(C)cc(C(=O)CSc3nncs3)c2C)cc1	47.9*	0.1	0	99.5*	-3.8	89.5*
Cc1ccc2c(CN3CCCc4ccccc43)cc(=O)oc2c1C	13.8	0.7	0.7	25.1	0.0	30.9
COCCNc1c(-c2ccc(O)cc2)nc2ccc(Cl)cn12	6.4	.	.	.	7.3	.
Cc1ccc(C(=O)c2coc3ccc(OCC(=O)O)cc23)cc1	11.3	0.9	1	3.3	3.0	12.8
Cc1csc2nc(CNS(=O)(=O)c3ccc(-c4ccccc4)cc3)cn12	10.4	.	.	.	10.0	.
COc1cc2c(cc1NC(=O)Cn1cnc3c1c(=O)n(C)c(=O)n3C)oc1ccccc12	-3.4	1.1	1	0.1	-7.1	-6.8
O=S(=O)(c1ccc2ccccc2c1)N(CC(O)COCc1ccco1)c1ccccc1 (stereo unspecified)	30.9*	0.9	0.9	11.5	20.1	11.7
C/C(=N/NS(=O)(=O)c1ccc(C)cc1)c1cccc(NC(=O)c2cccc(Cl)c2)c1	0.3	1	1	-2.8	-7.9	3.1
Cc1ccc(C(=O)/C=C/c2ccc(-c3ccccc3[N+](=O)[O-])o2)cc1	11.8	0.4	0.7	29.4	-6.2	57.6*
CCN(CC)C(=O)C(C)OC(=O)c1ccc(O)cc1 (stereo unspecified)	6.8	1	1	-2.2	7.5	1.7
Cc1cc(C)nc(N2CCCC(C(=O)NCc3cccc(C(F)(F)F)c3)C2)n1 (stereo unspecified)	1.2	2.1*	0.8	22.4	12.0	-108.0
Cc1cc(C)c2nc(N3CCCN(C(=O)c4cnccn4)CC3)c(C#N)cc2c1	10.1	0.7	0.6	35.7	-8.0	31.8
CCOc1ccc(NC(=O)C2CC(=O)N(CC)C(=Nc3ccc4c(c3)OCO4)S2)cc1 (stereo unspecified)	6.1	0.8	1.1	-11.9	-4.8	20.0
